# Screening results as filed in PubChem.
# DT40 TDP1 CPT = qHTS for Inhibitors of human tyrosyl-DNA phosphodiesterase 1 (TDP1): qHTS in cells in presence of CPT; hit rate 12% among 420,000; Potency, µM (series often up to 46.2 µM), for inactives: at the top dose activity change, negative = growth inhibition, usual class: inhibitors; chicken DT40 Tdp1-/-;hTDP1 cells + 20 nM CPT, ATP luminescence, 48 h; also: potency is read from the fitted curve at half-maximal effect; nearly all actives have a fitted effect of over 55% in size
#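 Chicken DT40 Tdp1-/- cells complemented with human TDP1, 400 cells/well, exposed to compounds plus 20 nM camptothecin for at least 48 h at 37 C; viability read as ATP content by CellTiter-Glo luminescence.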
# IL1B secr inh = qHTS for Inhibitors of Inflammasome Signaling: IL-1-beta AlphaLISA Primary Screen; THP-1 LPS/ATP IL-1B secretion, AlphaLISA, 16 h; hits give low values; activity change, % at 57.5 µM; AID 743279, 2014; hit rate 4.7% among 360,000; in the data active = activity change below about -50%; inconclusive = mostly about -30% to -49%
#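 THP-1 cells pretreated 1 hr with compounds (up to 57.5 uM final), then stimulated with LPS (250 ng/mL final) plus ATP (1.25 mM final); secreted IL-1B measured by AlphaLISA after 16 hr, decreased signal indicating inhibition.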
# DT40 TDP1 no CPT = qHTS for Inhibitors of human tyrosyl-DNA phosphodiesterase 1 (TDP1): qHTS in cells in absence of CPT; DT40 Tdp1-/- hTDP1 cells, no CPT, ATP luminescence, 48 h; Potency, µM (highest dose often 46.2 µM), without a hit: at the top dose activity change, negative = growth inhibition, actives largely listed as inhibitors; AID 686978, 2013; hit rate 15% among 420,000; also: potency is read from the fitted curve at half-maximal effect; nearly all actives have a fitted effect of over 55% in size
#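 Growth of hTDP1-complemented DT40 Tdp1-knockout cells is measured by ATP luminescence after at least 48 hr compound exposure at 37 °C, with DMSO substituting for the 20 nM CPT used in the parallel screen.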
# ALOX12 inh = Primary qHTS assay for inhibitors of human arachidonate 12S-lipoxygenase (ALOX12): Round 2 | Polyunsaturated fatty acid lipoxygenase ALOX12 (Homo sapiens), P18054 | purified 12hLO, xylenol orange hydroperoxide absorbance | Potency, µM (doses to about 108 µM), without a hit: at the highest dose activity change, negative = inhibition, actives largely listed as inhibitors | hit rate 1.1% among 580,000; also: potency is read from the fitted curve at half-maximal effect
# Target sequence (P18054 whole entry, looked up): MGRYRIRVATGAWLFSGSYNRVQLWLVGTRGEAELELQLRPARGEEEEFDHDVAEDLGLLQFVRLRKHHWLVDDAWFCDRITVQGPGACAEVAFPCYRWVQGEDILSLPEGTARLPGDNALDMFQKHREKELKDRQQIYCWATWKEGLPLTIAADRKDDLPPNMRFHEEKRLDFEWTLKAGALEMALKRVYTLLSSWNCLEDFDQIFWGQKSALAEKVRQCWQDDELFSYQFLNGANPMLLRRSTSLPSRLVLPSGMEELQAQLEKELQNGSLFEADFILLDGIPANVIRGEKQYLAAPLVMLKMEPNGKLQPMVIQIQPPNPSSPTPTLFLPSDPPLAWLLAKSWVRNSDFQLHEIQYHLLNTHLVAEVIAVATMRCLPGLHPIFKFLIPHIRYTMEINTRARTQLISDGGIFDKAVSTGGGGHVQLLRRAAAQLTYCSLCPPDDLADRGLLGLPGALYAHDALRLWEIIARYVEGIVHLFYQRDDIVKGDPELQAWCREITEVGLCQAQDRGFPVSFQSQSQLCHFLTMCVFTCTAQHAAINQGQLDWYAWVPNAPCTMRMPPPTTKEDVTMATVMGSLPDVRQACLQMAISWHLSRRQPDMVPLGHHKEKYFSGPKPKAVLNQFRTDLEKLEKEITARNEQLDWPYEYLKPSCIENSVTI
#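 Purified human 12hLO (150 nM final) in 25 mM Hepes, 0.01% Triton X-100, pH 7.0 was preincubated 15 min at room temperature with compound. Then 40 uM arachidonic acid was added, 30 min. Hydroperoxide was read by Fe-XO absorbance ratio 573/405 nm.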
# HT1080-NT tox = qHTS for induction of synthetic lethality in tumor cells producing 2HG: qHTS for the HT-1080-NT fibrosarcoma cell line. HT-1080-NT fibrosarcoma viability, CellTiter-Glo ATP luminescence, 48 h. Potency, µM (titrated, usually from 46.1 µM), for the others: at the highest dose activity, negative = less viability, usual class: cytotoxic. hit rate 1.6% among 360,000;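 also: NT is the 2HG producing partner of a matched IDH1 knockdown line; potency is read from the fitted curve at half-maximal effect; 0% = DMSO-treated cells and -100% = media-only wells without cells; nearly all actives have a fitted effect of over 55% in size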
#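 750 cells/well, RPMI + 5% FBS; 2 h settle, compound pin-transfer, 48 h at 37 degrees C. CellTiter-Glo 10 min RT, luminescence. Normalized to DMSO and media-only wells.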
# HT1080 IDH1KD tx = qHTS for induction of synthetic lethality in tumor cells producing 2HG: qHTS for the HT-1080-IDH1KD cell line; hit rate 2% among 360,000; Potency, µM (series often up to 46.1 µM), inactives show at the top dose activity, negative = toxicity, most hits filed as cytotoxic; HT-1080 IDH1 knockdown viability, ATP luminescence, 48 h;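 also: potency is read from the fitted curve at half-maximal effect; 0% = DMSO wells and -100% = cell-free medium wells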
#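 HT-1080-IDH1KD cells (IDH1 knocked down), 750/well in RPMI with 5% FBS, treated with compound 48 h at 37 degrees C. Viability by CellTiter-Glo luminescence, normalised to DMSO and no-cell wells; concentration-response curves classed.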
# Active calls of the source: *; i = inactive; ? = inconclusive; nt = not tested or not shown; [ ] = another dose, or the depositor's remark. Shown is part of a subset that was picked to be rich in hits. Unless noted, calls follow the shape of the dose curve; as a rule, active = well fitted curve in the direction sought with a large enough effect; inconclusive = small, poorly fitted or top-dose-only effect, or another doubt; inactive = no such curve, though single readings can be large; an effect the other way counts as inactive or inconclusive. Unless noted, % is scaled to controls: 0 for no effect and ±100 for the full control effect.
SMILES,DT40 TDP1 CPT,IL1B secr inh,DT40 TDP1 no CPT,ALOX12 inh,HT1080-NT tox,HT1080 IDH1KD tx
C=CCNC(=O)N[C@H]1CCN(C(=O)CSC)[C@@H]1C(=O)N1CCC[C@@H]1C(N)=O,nt,nt,nt,19%[176 µM],nt,nt
C=C1CCC[C@]2(C)C[C@H]3OC(=O)C(CNC(C)(CO)CO)[C@H]3CC12 (stereo partly drawn),?,-96*,21µM*,9%,-6%,?
COc1ccc(-c2csc(NC(=O)Cc3ccccc3)n2)cc1OC,?,2,1.6µM*,0%,3%,0%
Cc1ccc(C(=O)N/C(=C\c2cccs2)c2nc3ccccc3[nH]2)cc1,16µM*,24,?,-8%,-9%,-8%
COc1cc(NC(=O)CSc2nc(-c3ccc(C(C)C)cc3)no2)cc(OC)c1,-15%,nt,?,-28%,nt,nt
O=C1C=C(c2ccc(Cl)cc2)CC(c2ccccc2)C1 (stereo not drawn),nt,nt,nt,-68%,nt,nt
Cc1nc2cc(-c3cccc(F)c3)nn2c(C)c1CCC(=O)NC(C)CCc1ccco1 (stereo not drawn),?,-14,?,nt,-7%,-23%
COc1ccccc1/C=C/CN1CCC(Oc2ccc(C(=O)N3CCCCC3)cc2)CC1,?,-57*,26µM*,i,-3%,-16%
Cc1ccc2cc(CN(Cc3cccs3)Cc3nnnn3CC3CCCO3)c(=O)[nH]c2c1 (stereo not drawn),?,?,?,?,-22%,-30%
O=C(CCCn1c(=O)c2ccccc2n(CC(=O)Nc2ccc(F)cc2F)c1=O)NCc1ccccc1Cl,16µM*,nt,?,-30%,nt,nt
Cc1ccc(NC(=O)N[C@@H]2C=C(C(=O)N[C@H](Cc3ccccc3)C(N)=O)C[C@@H](O)[C@@H]2O)cc1,nt,nt,nt,11%,nt,nt
COc1ccc(NC(=O)CN(c2ccc([N+](=O)[O-])cc2)S(=O)(=O)c2ccccc2)c(OC)c1,?,-1,?,2%,2%,-15%
CCC(=O)Nc1ccc(S(=O)(=O)NCc2cccn2Cc2cccc(C)c2)cc1,21µM*,nt,23µM*,-28%,nt,nt
COc1ccc(/C=C2\SC(=S)N(CCCC(=O)N3CCOCC3)C2=O)cc1OC,2%,7,?,-15%,-1%,-7%
COCCN1C(=O)c2cccn2CC1CNC(=O)C1=C(C)C(=O)OC12CCCCC2 (stereo not drawn),nt,nt,nt,16%,nt,nt
Cc1ncc(-c2ccc(S(=O)(=O)Nc3ccccc3F)cc2)o1,nt,nt,nt,2%,nt,nt
Cc1cccc(Oc2ccc(S(=O)(=O)N3CCCCC3)cc2NC(=O)c2cnc(C)cn2)c1,nt,nt,nt,0%,nt,nt
COc1ccc(N2C(=O)C3C4C=CC(c5ccccc5)(C3C2=O)C2C(=O)N(c3ccc(OC)cc3)C(=O)C42)cc1 (stereo not drawn),1%,13,-4%,?,0%,5%
CN1/C(=C\C=C2/SC(=S)NC2=O)C(C)(C)c2ccccc21,8.2µM*,27,5.8µM*,-19%,-4%,-11%
CC(C)C(C#CCN1CCCCC1)(c1ccccc1)c1ccccc1,nt,nt,nt,20µM*,nt,nt
CC(=O)Nc1ccc(CN2CCC3(CC2)CC(c2cccc(C(F)(F)F)c2)=NO3)cc1,nt,nt,nt,12%,nt,nt
NC(=O)NCCC(=O)O,nt,nt,nt,-23%,nt,nt
Cc1ccc(S(=O)(=O)N(C)C)cc1NC(=O)COC(=O)c1c(-c2ccccc2)noc1C,-23%,-8,?,-1%,4%,4%
Cn1cnc([N+](=O)[O-])c1S(=O)(=O)Oc1ccc(Cl)cc1,0.65µM*,-97*,2.1µM*,1%,21µM*,16µM*
C/C(=N\NC(=O)c1cccs1)c1cccc2ccccc12,nt,nt,nt,32%,nt,nt
SMILES,DT40 TDP1 CPT,IL1B secr inh,DT40 TDP1 no CPT,ALOX12 inh,HT1080-NT tox,HT1080 IDH1KD tx
O=c1cc(N2CCc3ccccc3C2)[nH]c(=O)n1C1CCCCC1,1.8µM*,-23,?,1%,11%,5%
COc1ccc(CCNC(=O)c2nccnc2N)cc1,nt,nt,nt,1%,nt,nt
COc1cc(OC)cc(C(=O)N2CCC(C(=O)NCCc3ccccc3)CC2)c1,7.3µM*,34,7.3µM*,9%,1%,1%
CC(C)(C)OC(=O)NCCCCCNC(=O)c1nc[nH]c1C(=O)N1CCN(C(=O)OC(C)(C)C)CC1,?,5,16µM*,?,-2%,5%
COc1ccc(Cl)cc1NS(=O)(=O)c1ccc(OC)c(OC)c1,-5%,25,-5%,0%,9%,-2%
CNC(=S)N(CCCN(C)C)Cc1cc2cc3c(cc2[nH]c1=O)OCCO3,-5%,-15,14%,11%,0%,2%
COc1ccc(Cc2nc3ccc(C(=O)N(C)CCCN4CCOCC4)cc3o2)cc1,-14%,45,10%,-27%,11%,8%
Oc1ccc(/C=N/Nc2ccc(C(F)(F)F)cn2)cc1,?,-95*,-22%,?,?,?
Cc1cc(C)nc(N/N=C/c2ccccc2OCc2cccc(Br)c2)n1,?,-62*,18µM*,12%,?,?
CC(=O)c1ccc(NC(=O)C2CCC(CNS(=O)(=O)c3ccc(Br)s3)CC2)cc1 (stereo not drawn),11%,nt,-14%,?,nt,nt
O=C(CN1C(=O)c2ccccc2S1(=O)=O)NCc1cccs1,27%,17,14%,71%,0%,14%
CCOc1ccc(-c2nc(N)ncc2-c2ccccc2)c(O)c1,21µM*,?,15µM*,9%,?,?
O=C(OCc1cn([C@@H]2CN(CC3CCCCC3)[C@@H](c3ccccc3)C[C@H]2O)nn1)c1ccccc1,?,-1,18µM*,-5%,-3%,-10%
O=C(OCc1cn([C@H]2CN(CC3CCCCC3)[C@@H](c3ccccc3)C[C@@H]2O)nn1)c1ccccc1,?,25,?,22%,9%,15%
CC(=O)c1sc(Nc2cccc(C)c2)nc1C,-5%,17,4%,-8%,-10%,-9%
CC(C)N(C(=O)CSc1ccc(S(=O)(=O)N2CCCCC2)cn1)C(C)C,16µM*,-5,-27%,0%,5%[9.24 µM],-1%
C=CCNC(=S)NNC(=O)c1ccc(OCC(C)C)cc1,?,-15,?,14%,?,-25%
CCOc1ccc(-n2c(SCc3nc(-c4ccc(C)cc4)no3)nnc2-c2ccncc2)cc1,?,-11,?,-28%,?,10µM*
CCOC(=O)C1=C(c2ccccc2)OC(N)=C(C#N)C1c1ccncc1 (stereo not drawn),23µM*,-15,?,?,-6%,-3%
O=C(CSc1nc(-c2ccccc2)nc2c1Cc1ccccc1O2)N1CCCCC1,10µM*,nt,12µM*,-20%,nt,nt
